Laboratory results reported in PubChem BioAssay AID652234 (Broad Institute, 2013).
Calls of active or inactive are those of the source. How the calls were made is not given here.

Biological target: Ubiquitin carboxyl-terminal hydrolase 9X (Homo sapiens) (UniProt Q93008)
Test: binders of human deubiquitinase USP9X – biophysical, surface plasmon resonance, orthogonal assay, late-stage follow-up (AID 652234)
Details: Recombinant USP9X, SPR Biacore T200, RU; at 100 µM (top of the series)

Sequence of Ubiquitin carboxyl-terminal hydrolase 9X (Homo sapiens) (Q93008 whole entry, looked up): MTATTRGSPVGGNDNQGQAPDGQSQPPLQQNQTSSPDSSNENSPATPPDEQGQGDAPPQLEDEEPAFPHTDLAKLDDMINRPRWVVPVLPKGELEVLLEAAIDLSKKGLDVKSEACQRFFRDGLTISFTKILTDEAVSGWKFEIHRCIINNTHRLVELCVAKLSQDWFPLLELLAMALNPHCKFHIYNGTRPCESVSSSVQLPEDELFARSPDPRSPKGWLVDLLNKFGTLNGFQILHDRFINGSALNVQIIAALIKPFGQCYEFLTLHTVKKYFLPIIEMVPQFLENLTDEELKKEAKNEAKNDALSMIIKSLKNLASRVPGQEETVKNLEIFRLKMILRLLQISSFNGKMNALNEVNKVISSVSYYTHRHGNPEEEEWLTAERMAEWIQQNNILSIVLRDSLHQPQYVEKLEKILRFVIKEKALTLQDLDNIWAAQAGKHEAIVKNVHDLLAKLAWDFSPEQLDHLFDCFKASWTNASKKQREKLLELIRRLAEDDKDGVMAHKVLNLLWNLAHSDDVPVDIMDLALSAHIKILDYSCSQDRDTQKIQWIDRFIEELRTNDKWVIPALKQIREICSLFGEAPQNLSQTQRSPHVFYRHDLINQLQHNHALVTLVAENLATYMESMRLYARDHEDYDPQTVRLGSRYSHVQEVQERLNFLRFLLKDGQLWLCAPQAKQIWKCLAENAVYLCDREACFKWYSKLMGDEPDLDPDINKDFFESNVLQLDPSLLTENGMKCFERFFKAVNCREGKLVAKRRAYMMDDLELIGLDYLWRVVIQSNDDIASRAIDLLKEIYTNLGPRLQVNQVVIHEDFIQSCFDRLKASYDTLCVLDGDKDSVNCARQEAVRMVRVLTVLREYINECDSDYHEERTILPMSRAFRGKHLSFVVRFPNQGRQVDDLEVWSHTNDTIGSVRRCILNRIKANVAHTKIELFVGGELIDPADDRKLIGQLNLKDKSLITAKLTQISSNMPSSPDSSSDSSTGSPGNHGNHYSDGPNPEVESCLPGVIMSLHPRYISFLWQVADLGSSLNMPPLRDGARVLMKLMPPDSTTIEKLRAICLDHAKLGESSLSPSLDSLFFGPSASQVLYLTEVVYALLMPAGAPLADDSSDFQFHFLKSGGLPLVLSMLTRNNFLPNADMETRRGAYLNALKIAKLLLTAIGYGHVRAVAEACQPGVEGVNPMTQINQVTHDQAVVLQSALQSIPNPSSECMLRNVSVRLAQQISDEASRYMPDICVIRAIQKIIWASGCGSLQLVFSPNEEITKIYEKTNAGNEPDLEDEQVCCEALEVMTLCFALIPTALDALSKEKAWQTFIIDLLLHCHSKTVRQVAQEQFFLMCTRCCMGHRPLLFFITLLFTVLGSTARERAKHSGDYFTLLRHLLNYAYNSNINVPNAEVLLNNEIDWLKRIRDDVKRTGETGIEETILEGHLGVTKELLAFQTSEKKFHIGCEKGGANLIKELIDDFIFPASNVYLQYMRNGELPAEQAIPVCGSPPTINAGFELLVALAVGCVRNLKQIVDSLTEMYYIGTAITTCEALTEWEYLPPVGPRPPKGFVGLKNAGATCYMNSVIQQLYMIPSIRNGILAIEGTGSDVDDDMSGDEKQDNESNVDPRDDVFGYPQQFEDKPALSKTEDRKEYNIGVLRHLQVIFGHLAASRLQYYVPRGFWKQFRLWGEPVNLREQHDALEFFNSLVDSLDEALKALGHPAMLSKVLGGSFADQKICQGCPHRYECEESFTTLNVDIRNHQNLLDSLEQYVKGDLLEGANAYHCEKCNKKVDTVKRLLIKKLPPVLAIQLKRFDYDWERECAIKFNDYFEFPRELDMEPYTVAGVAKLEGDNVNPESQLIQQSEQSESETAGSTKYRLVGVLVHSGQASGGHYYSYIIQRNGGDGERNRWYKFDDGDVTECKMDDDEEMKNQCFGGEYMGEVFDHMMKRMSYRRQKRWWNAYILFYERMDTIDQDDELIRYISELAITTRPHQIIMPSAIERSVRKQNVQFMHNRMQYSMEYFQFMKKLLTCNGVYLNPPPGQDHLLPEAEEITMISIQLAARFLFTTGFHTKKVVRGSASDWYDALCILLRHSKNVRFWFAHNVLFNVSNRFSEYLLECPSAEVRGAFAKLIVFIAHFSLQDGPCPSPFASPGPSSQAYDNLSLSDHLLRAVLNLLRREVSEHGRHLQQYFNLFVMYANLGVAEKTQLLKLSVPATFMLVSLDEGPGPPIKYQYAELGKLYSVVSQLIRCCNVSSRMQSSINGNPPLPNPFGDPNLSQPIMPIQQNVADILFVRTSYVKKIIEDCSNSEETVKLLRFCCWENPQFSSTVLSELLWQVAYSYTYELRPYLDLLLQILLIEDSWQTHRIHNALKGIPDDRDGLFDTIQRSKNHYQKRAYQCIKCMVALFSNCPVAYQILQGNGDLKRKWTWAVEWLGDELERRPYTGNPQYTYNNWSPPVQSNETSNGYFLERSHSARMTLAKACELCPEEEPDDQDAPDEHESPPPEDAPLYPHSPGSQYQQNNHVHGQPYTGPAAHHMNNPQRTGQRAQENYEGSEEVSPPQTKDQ

C[C@@H]1CN([C@@H](C)CO)C(=O)c2cccc(NC(=O)Nc3cccc4ccccc34)c2O[C@H]1CN(C)S(=O)(=O)c1ccc2c(c1)OCCO2
binding signal (RU), higher = more binding: 11.2 (active)
